For eight molecules, composite z-score and z-score results are on record in PubChem BioAssay.

Activity calls are given as the source filed them. Unless noted, how the calls were made is not given here.

The subject of experiment [1] is Wnt5a (protein binding on small-molecule microarray). Put plainly: small molecules binding Wnt5a protein – biophysical, small-molecule microarray, 635/667 nm fluorescence, primary screen (AID 1142).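 Further: fluorescence read at 667 nm with signal to noise per printed feature.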 The conditions noted are these: 635 nm fluorescence, higher = more signal.
Experiment [2] in a line: ATP-based viability of Huh7 replicon cells – cell-based, CellTiter-Glo luminescence, basal, 48 h, cytotoxicity control for HCV replication inhibitor project, primary screen (AID 1143).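 Further: Huh7 hepatoma cells carrying a hepatitis C replication reporter with no stimulus; test concentration not given here.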 As to conditions: higher = more signal, called active from +8 up or from −8 down.
Experiment [3] can be described thus: Pseudomonas biofilm growth suppression – PAO1 strain, BacTiter-Glo luminescence, LB-PBS, primary screen (AID 1144). The conditions noted are these: P. aeruginosa PAO1 biofilm, 12 h, higher = more signal.
Experiment [4] in a line: basal CRE-LacZ reporter activity in PC12 – cell-based, unstimulated, primary screen (AID 1145). The conditions noted are these: no forskolin, luminescence, 4.5 h, higher = more signal, called active from +8 up or from −8 down.
Experiment [5] in a line: forskolin-driven CRE-LacZ activity in PC12 – cell-based, CRE-LacZ reporter, forskolin-stimulated, primary screen (AID 1146).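 Further: PC12 cells with 6xCRE LacZ reporter stimulated by forskolin 10 µM; beta-galactosidase reporter signal reflecting CREB driven transcription.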 As to conditions: luminescence, 4.5 h, higher = more signal, called active from +8 up or from −8 down.
For experiment [6], the target named is Streptavidin (Streptomyces avidinii) (UniProt P22629). In words: compounds binding control protein streptavidin – biophysical, small-molecule microarray, 635/667 nm fluorescence, artefact control for SMM compound annotation, primary screen (AID 1147).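 Further: signal reflects streptavidin binding to arrayed compounds as a control protein.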 As to conditions: higher = more signal.
Sequence of Streptavidin (Streptomyces avidinii) (P22629 whole entry, looked up): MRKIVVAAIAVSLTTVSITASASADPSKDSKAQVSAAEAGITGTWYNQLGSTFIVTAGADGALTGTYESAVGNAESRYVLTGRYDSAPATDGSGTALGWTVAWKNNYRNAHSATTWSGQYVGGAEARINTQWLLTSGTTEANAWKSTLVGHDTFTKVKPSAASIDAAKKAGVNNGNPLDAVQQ
Experiment [7] is described as follows: probe aInhba binding on compound microarray – biochemical, small-molecule microarray, 635/667 nm fluorescence, primary screen (AID 1148).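 Further: score merges 667nm spot fluorescence with signal-to-noise for antibody binding to printed compounds.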 The conditions noted are these: higher = more signal.
Experiment [8] has as its target Torsin-1A (Homo sapiens) (UniProt O14656). Put plainly: TOR1A wild-type binding on microarray – cell lysate, small-molecule microarray, lysate, 635/667 nm, primary screen (AID 1149). The conditions noted are these: COS7 hTOR1A-WT lysate, 635 nm fluorescence, higher = more signal.
The target is the same in experiment [9]. In words: torsin A mutant lysate binding on microarrays – cell lysate, small-molecule microarray, COS7 lysate, 635/667 nm fluorescence, primary screen (AID 1150).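 Further: score pools 667 nm emission and signal to noise measuring lysate protein binding.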 The conditions noted are these: COS7 hTOR1A mutant lysate, 635 nm fluorescence, higher = more signal.
The subject of experiment [10] is Sonic hedgehog protein (Shh). In words: Sonic hedgehog microarray binding compounds – biochemical, small-molecule microarray, 635/667 nm fluorescence, primary screen (AID 1151).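 Further: Shh protein binding to compounds spotted on small-molecule microarray slides; score combines spot fluorescence intensity with signal-to-noise across triplicate slides.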 As to conditions: 635 nm fluorescence, higher = more signal.
A short description of experiment [11]: optical density shifts of acrAB sulA E. coli – strain DRC41, OD650, 48 h, E. coli filamentation inducer project, primary screen (AID 1152).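 Further: E. coli MC1000 strain DRC41 lacking acrAB efflux pump and sulA.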 As to conditions: higher = more signal, called active from +8 up or from −8 down.
Experiment [12] is described as follows: probe aLefty1 binding on compound microarray – biochemical, small-molecule microarray, 635/667 nm fluorescence, primary screen (AID 1153).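 Further: score merges spot fluorescence with signal-to-noise ratio from the scanned slide images.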 The conditions noted are these: higher = more signal.
Experiment [13] is described as follows: plasmodial surface anion channel blockers, osmotic lysis – cell-based, P. falciparum Indochina, OD700, 1 h, primary screen (AID 1154). The conditions noted are these: P. falciparum Indochina infected RBC osmotic lysis, higher = more signal, called active from +8 up or from −8 down.
A short description of experiment [14]: plasmodial surface anion channel blockers, osmotic lysis – cell-based, P. falciparum Indochina, OD700, 2 h, primary screen (AID 1155).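 Further: lysis reports solute entry through the parasite surface anion channel PSAC.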 The conditions noted are these: P. falciparum Indochina infected erythrocytes, higher = more signal, called active from +8 up or from −8 down.
Experiment [15] can be described thus: changes in parasitized red cell lysis, either direction – P. falciparum Indochina, OD700, 3 h, PSAC antagonist project, primary screen (AID 1156). As to conditions: P. falciparum-infected erythrocytes, osmotic lysis, higher = more signal, called active from +8 up or from −8 down.
Experiment [16] can be described thus: plasmodial surface anion channel blockers, osmotic lysis – cell-based, P. falciparum Indochina, OD700, 18 h, primary screen (AID 1157). As to conditions: P. falciparum Indochina infected erythrocytes, osmotic lysis OD700, 18 h; higher = more signal, called active from +8 up or from −8 down.
The nature of experiment [17]: S6 kinase pathway phospho-S6 level changes – cell-based, A549, cytoblot, luminescence, serum-stimulated, primary screen (AID 1158).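 Further: serum-stimulated A549 lung adenocarcinoma cells; signal is phosphorylated S6 detected by cytoblot immunostaining with HRP secondary.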 As to conditions: 5 h, higher = more signal.
The target of experiment [18] is NADPH oxidase 2 (Homo sapiens) (UniProt P04839). In words: compounds shifting NOX2 Amplex Red fluorescence – cell-based, HEK293-NOX2, PMA-stimulated, NOX inhibitor project, primary screen (AID 1159). Further: test concentration not given here. The conditions noted are these: 45 min, higher = more signal, called active from +8 up or from −8 down.
Sequence of NADPH oxidase 2 (Homo sapiens) (P04839 whole entry, looked up): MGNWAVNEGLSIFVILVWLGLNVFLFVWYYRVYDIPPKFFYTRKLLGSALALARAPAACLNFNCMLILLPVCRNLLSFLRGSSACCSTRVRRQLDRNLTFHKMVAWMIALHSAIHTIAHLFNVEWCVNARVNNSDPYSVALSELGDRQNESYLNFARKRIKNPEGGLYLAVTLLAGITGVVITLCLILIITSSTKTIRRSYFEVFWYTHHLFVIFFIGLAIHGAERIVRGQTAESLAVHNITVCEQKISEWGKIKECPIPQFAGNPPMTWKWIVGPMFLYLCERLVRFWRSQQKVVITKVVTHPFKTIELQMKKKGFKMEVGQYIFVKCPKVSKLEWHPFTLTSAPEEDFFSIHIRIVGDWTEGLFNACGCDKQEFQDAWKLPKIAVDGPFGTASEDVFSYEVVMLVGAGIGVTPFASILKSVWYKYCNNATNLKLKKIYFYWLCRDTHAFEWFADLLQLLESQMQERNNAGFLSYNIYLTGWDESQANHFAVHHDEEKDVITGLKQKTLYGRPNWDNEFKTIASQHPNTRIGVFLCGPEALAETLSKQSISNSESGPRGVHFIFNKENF
Experiment [19] deals with NADPH oxidase 4 (Homo sapiens) (UniProt Q9NPH5). Put plainly: compounds shifting NOX4 Amplex Red fluorescence – cell-based, HEK293-NOX4, tetracycline-induced, NOX inhibitor project, primary screen (AID 1160). The conditions noted are these: HEK293-NOX4, Amplex Red H2O2 fluorescence, 45 min; higher = more signal, called active from +8 up or from −8 down.
Sequence of NADPH oxidase 4 (Homo sapiens) (Q9NPH5 whole entry, looked up): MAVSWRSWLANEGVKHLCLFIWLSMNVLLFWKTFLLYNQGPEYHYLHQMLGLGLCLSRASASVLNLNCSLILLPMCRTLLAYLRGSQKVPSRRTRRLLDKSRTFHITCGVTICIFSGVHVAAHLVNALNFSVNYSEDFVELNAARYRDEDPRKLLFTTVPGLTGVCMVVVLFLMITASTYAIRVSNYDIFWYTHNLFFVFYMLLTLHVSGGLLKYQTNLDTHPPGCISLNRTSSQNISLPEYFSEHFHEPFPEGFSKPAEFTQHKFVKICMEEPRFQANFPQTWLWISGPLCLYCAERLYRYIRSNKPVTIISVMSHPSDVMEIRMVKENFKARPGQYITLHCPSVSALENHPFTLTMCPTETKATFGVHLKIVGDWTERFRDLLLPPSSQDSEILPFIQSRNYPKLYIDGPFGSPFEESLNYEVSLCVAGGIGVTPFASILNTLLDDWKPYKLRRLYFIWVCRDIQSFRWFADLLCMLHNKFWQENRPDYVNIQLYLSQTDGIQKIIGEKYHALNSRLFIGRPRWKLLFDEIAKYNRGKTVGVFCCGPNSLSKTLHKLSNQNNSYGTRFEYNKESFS
Experiment [20] addresses NADPH oxidase 5 (Homo sapiens) (UniProt Q96PH1). In words: compounds shifting NOX5 Amplex Red fluorescence – cell-based, HEK293-NOX5, NOX inhibitor project, primary screen (AID 1161). As to conditions: HEK293-NOX5, ionomycin, 45 min, higher = more signal.

Sequence of NADPH oxidase 5 (Homo sapiens) (Q96PH1 whole entry, looked up): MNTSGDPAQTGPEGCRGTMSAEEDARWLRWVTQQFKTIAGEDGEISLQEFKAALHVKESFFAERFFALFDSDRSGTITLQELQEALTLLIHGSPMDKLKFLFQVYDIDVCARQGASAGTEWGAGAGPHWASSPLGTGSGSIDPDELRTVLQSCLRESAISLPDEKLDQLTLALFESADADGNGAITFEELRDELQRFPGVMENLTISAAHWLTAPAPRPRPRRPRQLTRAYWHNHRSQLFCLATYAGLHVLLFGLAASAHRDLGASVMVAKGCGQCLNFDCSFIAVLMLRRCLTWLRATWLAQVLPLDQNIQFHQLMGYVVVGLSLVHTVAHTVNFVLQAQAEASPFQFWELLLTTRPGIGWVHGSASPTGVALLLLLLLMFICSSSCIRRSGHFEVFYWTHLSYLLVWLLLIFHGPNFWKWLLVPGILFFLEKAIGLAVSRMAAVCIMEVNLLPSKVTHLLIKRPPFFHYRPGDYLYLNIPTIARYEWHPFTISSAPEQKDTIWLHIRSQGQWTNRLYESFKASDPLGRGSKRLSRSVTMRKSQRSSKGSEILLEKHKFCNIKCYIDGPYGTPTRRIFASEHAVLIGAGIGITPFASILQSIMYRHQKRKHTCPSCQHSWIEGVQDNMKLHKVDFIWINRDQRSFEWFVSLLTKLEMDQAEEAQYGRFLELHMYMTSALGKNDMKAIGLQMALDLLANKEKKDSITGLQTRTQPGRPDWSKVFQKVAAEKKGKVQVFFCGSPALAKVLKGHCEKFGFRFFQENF
Sequence of Torsin-1A (Homo sapiens) (O14656 whole entry, looked up): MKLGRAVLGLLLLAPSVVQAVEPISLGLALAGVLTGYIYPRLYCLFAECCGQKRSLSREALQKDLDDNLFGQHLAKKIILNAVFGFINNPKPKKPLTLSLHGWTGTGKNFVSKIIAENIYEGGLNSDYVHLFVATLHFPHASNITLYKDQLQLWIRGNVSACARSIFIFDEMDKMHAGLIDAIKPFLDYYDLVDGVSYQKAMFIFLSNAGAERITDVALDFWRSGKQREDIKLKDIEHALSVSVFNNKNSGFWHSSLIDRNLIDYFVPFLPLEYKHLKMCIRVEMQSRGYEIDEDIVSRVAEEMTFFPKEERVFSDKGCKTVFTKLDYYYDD

In the case of `CN1C(=O)C2C=CC(C(O)c3ccc(F)cc3)N(N3CCCCC3)C2C1=O` (stereo not given), the composite z-score was 0.442 in experiment [1]; 0.428 in experiment [6]; 0.838 in experiment [7]; 0.759 with Torsin-1A (Homo sapiens) [8]; 0.531 in the experiment with Torsin-1A (Homo sapiens) [9]; -0.846 in [10]. Further, the composite z-score in experiment [12] was 0.604. Further, the z-score in experiment [2] is 1 (inactive); in experiment [3], -0.273 (inactive); in experiment [4] it was 1.01 (inactive); in experiment [5], -0.523 (inactive); in experiment [11] it was -1.37 (inactive); in experiment [13], 1.02 (inactive). Moreover, the z-score in experiment [14] is 1.14 (inactive); in experiment [15] it was 0.772 (inactive); in experiment [16], 1.2 (inactive); in [17], -1.08; in experiment [18] it was 0.0457 (inactive); in [19], -0.751 (inactive). For the same molecule, the z-score in [20] is -1.35.

Turning to `COCCCNC(=O)[C@]1(Cc2ccccc2CN=[N+]=[N-])N=C(c2ccc(OCCCO)cc2)O[C@@H]1c1ccccc1CN=[N+]=[N-]`, the composite z-score in experiment [1] was 0.471; in experiment [6] it was 1.23; in [7], 0.648; in the experiment with Torsin-1A (Homo sapiens) [8] it was 0.883; in the experiment with Torsin-1A (Homo sapiens) [9], 0.721; in [10], -0.256. Besides, the composite z-score in experiment [12] is 0.861. The z-score in experiment [2] was -4.04 (inactive); in experiment [3], 1.06 (inactive); in experiment [4], 0.969 (inactive); in [5] it was -1.02 (inactive); in experiment [11], -0.279 (inactive); in [13] it was 28.8 (active). Also, the z-score was 21.5 (active) in [14]; 1.72 (inactive) in experiment [15]; 2.09 (inactive) in experiment [16]; 0.953 in experiment [17]; -0.983 (inactive) in experiment [18]; -0.00869 (inactive) in [19]. In experiment [20], the z-score is -0.84.

On to `COc1ccc([Si](C)(C)[C@@H]2[C@@H](CCO)O[C@]3(C(=O)N(Cc4ccc(N5C(=O)c6ccccc6Oc6ccccc65)cc4)c4ccccc43)[C@H]2C)cc1`, for which the composite z-score was -0.355 in experiment [1]; -0.132 in experiment [6]; -0.179 in experiment [7]; -1.04 with Torsin-1A (Homo sapiens) [8]; -0.949 with Torsin-1A (Homo sapiens) [9]; 0.0769 in [10]. Further, the composite z-score in [12] turned out to be 0.0496. For the same molecule, the z-score in [2] was -7.17 (inactive); in experiment [3], -0.734 (inactive); in experiment [4], 2.5 (inactive); in [5], 0.286 (inactive); in experiment [11], -0.572 (inactive); in experiment [13], 3.28 (inactive). Also, the z-score in experiment [14] was 1.99 (inactive); in experiment [15] it was -1.14 (inactive); in experiment [16] it was 1.26 (inactive); in experiment [17], 0.0148; in experiment [18] it was 0.0702 (inactive); in [19], 1.63 (inactive). Moreover, the z-score in experiment [20] stood at 2.29.

As to `COCCCNC(=O)[C@]1(Cc2ccccc2)N=C(c2ccc(OCCCO)cc2)O[C@@H]1c1ccccc1N=[N+]=[N-]`, the composite z-score was 1.1 in experiment [1]; 0.607 in experiment [6]; -0.0136 in [7]; 1.04 in the experiment with Torsin-1A (Homo sapiens) [8]; 1.04 with Torsin-1A (Homo sapiens) [9]; -0.46 in [10]. This molecule also yielded a composite z-score in experiment [12] of 0.334. Further, the z-score is -5.91 (inactive) in [2]; -1.57 (inactive) in experiment [3]; 0.101 (inactive) in experiment [4]; -0.844 (inactive) in experiment [5]; 1.1 (inactive) in experiment [11]; 31.9 (active) in experiment [13]. For the same molecule, the z-score is 27.3 (active) in experiment [14]; 2.49 (inactive) in experiment [15]; 2.24 (inactive) in experiment [16]; 1.44 in experiment [17]; -5.51 (inactive) in [18]; -2.84 (inactive) in experiment [19]. Moreover, the z-score in [20] is -2.21.

As for `COCCCNC(=O)[C@]1(CCS(=O)(=O)c2ccccc2)N=C(c2ccc(OCCCO)cc2)O[C@@H]1c1ccccc1`, the composite z-score in experiment [1] worked out at 0.118; in [6] it was 1.43; in [7], 0.371; with Torsin-1A (Homo sapiens) [8] it was 0.972; with Torsin-1A (Homo sapiens) [9], 1.33; in [10] it was 0.306. In experiment [12], the composite z-score came out at 1.12. In addition, the z-score in experiment [2] is -1.63 (inactive); in [3] it was -0.812 (inactive); in [4] it was 0.638 (inactive); in [5], -1.33 (inactive); in [11], 0.664 (inactive); in experiment [13] it was 26 (active). Further, the z-score was 9.64 (active) in experiment [14]; 2.14 (inactive) in experiment [15]; 1.82 (inactive) in [16]; -0.108 in experiment [17]; -0.0777 (inactive) in [18]; 1.72 (inactive) in [19]. Moreover, the z-score in experiment [20] is 0.88.

Regarding `Cc1ccc(C(C)CC(O)C2C=CC3C(=O)N(Cc4ccccc4)C(=O)C3N2n2cnnc2)o1` (stereo not given), the composite z-score is 1.36 in [1]; 0.352 in [6]; 1.36 in [7]; 0.173 with Torsin-1A (Homo sapiens) [8]; 0.663 with Torsin-1A (Homo sapiens) [9]; -0.265 in experiment [10]. In [12], this molecule yielded a composite z-score of 1.21. The z-score was -0.167 (inactive) in experiment [2]; 0.928 (inactive) in experiment [3]; 0.323 (inactive) in experiment [4]; 1.14 (inactive) in [5]; -1.44 (inactive) in experiment [11]; 2.31 (inactive) in [13]. Besides, the z-score in experiment [14] was 0.793 (inactive); in [15] it was 0.809 (inactive); in experiment [16] it was 0.709 (inactive); in experiment [17], -0.63; in experiment [18] it was -0.168 (inactive); in experiment [19], -1.78 (inactive). Further, in [20], the z-score was -2.17.

`N#Cc1ccc(NN2C(C(O)c3ccccc3)C=CC3C(=O)N(c4ccccc4)C(=O)C32)cc1` (stereo not given): the composite z-score was 0.213 in experiment [1]; 0.475 in [6]; 0.11 in experiment [7]; 0.408 with Torsin-1A (Homo sapiens) [8]; -0.0163 with Torsin-1A (Homo sapiens) [9]; -0.67 in experiment [10]. Besides, the composite z-score in [12] worked out at 0.0077. The z-score in experiment [2] was 0.574 (inactive); in [3], -0.121 (inactive); in experiment [4] it was -1.11 (inactive); in [5], 1.06 (inactive); in experiment [11], -1.28 (inactive); in experiment [13], 9.06 (active). The z-score in [14] is 0.611 (inactive); in [15] it was 1.65 (inactive); in experiment [16], 0.58 (inactive); in [17], -0.823; in [18], -2.08 (inactive); in experiment [19], -5.5 (inactive). In experiment [20], the z-score is -3.44.

With `CC(C)CN1C(=O)[C@@]2(Cc3ccccc31)c1ccccc1C(=O)N(Cc1ccccc1)[C@H]2c1ccc(CO)cc1`, the composite z-score was -0.631 in experiment [1]; -0.64 in [6]; -0.102 in [7]; -0.971 with Torsin-1A (Homo sapiens) [8]; -0.359 with Torsin-1A (Homo sapiens) [9]; -1.05 in experiment [10]. In experiment [12], this molecule came in with a composite z-score of -0.702. In addition, the z-score in [2] was 0.174 (inactive); in [3] it was -0.221 (inactive); in [4], -0.295 (inactive); in experiment [5], 0.378 (inactive); in experiment [11] it was -0.731 (inactive); in experiment [13], 0.0889 (inactive). Also, the z-score in experiment [14] is -0.719 (inactive); in experiment [15] it was 0.27 (inactive); in experiment [16], 0.157 (inactive); in experiment [17] it was 0.148; in experiment [18], 0.439 (inactive); in [19], -0.348 (inactive). Besides, in [20], the z-score was -0.498.
